High-throughput results: PubChem, Sanford-Burnham Center for Chemical Genomics
This is a sample that favours compounds with a hit; in the whole collection about 28% have one here.
CYP2C19 inh – human CYP2C19 inhibition | P33261 | CYP2C19 Supersomes, luciferin-H EGE luminescence, 30 min | inhibition, % at 5 µM | actives 21% (n = 96,000);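 active = CYP2C19 inhibition above a set limit at 5 µM in the primary screen, cut at about 50% in these data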;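 also: plate controls were negative control wells for no effect and 2.5 mM tranylcypromine positive control for full effect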
CYP2C19 activ – increases human CYP2C19 enzyme activity; recombinant CYP2C19, luciferin-H EGE luminescence; hits give high values; 0 = fully inhibited enzyme, 1 = untreated enzyme; activation factor at 5 µM; 96,000 tested, under 10 active;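 active = activation factor of at least 2 at 5 µM in the primary screen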;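 also: 0 = wells with 2.5 mM tranylcypromine and 1 = vehicle-only wells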
PTK2B oligo ant – blocks oligomerization of human Pyk2 in cells; Q293 cells, Pyk2 FERM NanoBiT luminescence; hits give low values; z-score (the deposit names both 25 µM and 10 µM); actives 0.83% (n = 99,000);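 active = Z-score of -3 or lower, scaled per plate to the spread of control and sample wells; inactive = z-score above -3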;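 also: negative z-score means lost luminescence so less FERM oligomerization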
Target sequence (Q14289 whole entry, looked up): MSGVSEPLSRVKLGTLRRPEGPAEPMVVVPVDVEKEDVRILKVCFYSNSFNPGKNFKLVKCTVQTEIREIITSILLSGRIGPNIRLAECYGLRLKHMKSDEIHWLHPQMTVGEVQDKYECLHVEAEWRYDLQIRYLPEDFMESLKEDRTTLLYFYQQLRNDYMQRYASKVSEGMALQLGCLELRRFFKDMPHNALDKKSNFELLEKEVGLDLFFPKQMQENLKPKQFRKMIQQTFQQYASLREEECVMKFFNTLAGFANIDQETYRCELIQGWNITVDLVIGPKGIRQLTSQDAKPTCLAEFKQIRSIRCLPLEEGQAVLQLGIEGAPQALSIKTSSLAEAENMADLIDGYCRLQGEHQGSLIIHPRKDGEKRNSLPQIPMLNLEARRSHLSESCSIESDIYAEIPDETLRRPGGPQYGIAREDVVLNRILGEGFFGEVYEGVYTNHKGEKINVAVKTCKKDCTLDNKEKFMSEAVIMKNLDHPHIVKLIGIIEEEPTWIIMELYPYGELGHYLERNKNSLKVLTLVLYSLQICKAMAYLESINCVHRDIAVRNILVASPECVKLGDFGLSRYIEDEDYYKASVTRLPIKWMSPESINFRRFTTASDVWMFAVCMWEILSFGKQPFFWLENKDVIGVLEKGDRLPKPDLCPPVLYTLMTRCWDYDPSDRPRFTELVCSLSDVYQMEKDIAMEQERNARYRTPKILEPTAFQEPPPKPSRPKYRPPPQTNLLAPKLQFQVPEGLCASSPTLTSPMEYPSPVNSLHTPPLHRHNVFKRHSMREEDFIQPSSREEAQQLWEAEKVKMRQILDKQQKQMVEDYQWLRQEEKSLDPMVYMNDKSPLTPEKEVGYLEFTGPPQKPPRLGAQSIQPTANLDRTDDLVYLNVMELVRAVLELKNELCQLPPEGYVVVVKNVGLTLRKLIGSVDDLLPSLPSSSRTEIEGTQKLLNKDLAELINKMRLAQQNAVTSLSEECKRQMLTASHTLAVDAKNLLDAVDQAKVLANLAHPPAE
CYP2C9 inh – inhibitors of human CYP2C9; P11712; CYP2C9 Supersomes, luciferin-H conversion, luminescence; inhibition, % at 5 µM; actives 20% (n = 96,000);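 active = blocking of liver enzyme CYP2C9 beyond about 50% at 5 µM, limit read from the data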
CYP2C9 act – CYP2C9 (human) activation; activation factor at 5 µM; P11712; AID 1024; actives 1.4% (n = 96,000); recombinant CYP2C9, luciferin-H conversion, luminescence; hits give high values; factor 1 = untreated enzyme, 0 = blocked;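 active = activation factor of 2 or more for CYP2C9 at a 5 µM dose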;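 also: 0 = sulfaphenazole-blocked wells and 1 = vehicle-only wells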
The depositor's hits bear a star; / = not tested or not shown.

SMILES | CYP2C19 inh | CYP2C19 activ | PTK2B oligo ant | CYP2C9 inh | CYP2C9 act
Cc1ccc(/C=c2\sc3nc(-c4ccco4)nn3c2=O)o1 | 22 | 0.8 | -0.99 | -16 | 1.2
O=C(c1ccco1)N1CCN(Cc2cccc(F)c2)CC1 | 43 | 0.6 | -0.16 | -2 | 1
Cn1c(C(=O)NCc2cccs2)cc2oc3ccccc3c21 | 51* | 0.5 | -0.54 | 79* | 0.2
CC1C(=O)N(c2ccc(S(=O)(=O)N(C)C)cc2)C1(/C=C/c1ccccc1)C(=O)NC1CCCC1 (stereo not drawn) | / | / | -1.1 | / | /
COc1ccc(-c2nc3cc(NC(=O)Cc4ccc(OC)c(OC)c4)ccc3o2)cc1 | 57* | 0.4 | -1.6 | 55* | 0.4
COc1ccc(N2C(=O)CSC23CCC(C(C)(C)C)CC3)cc1 (stereo not drawn) | / | / | -0.93 | / | /
COc1ccc(NC(=O)c2cncc(Br)c2)c(S(=O)(=O)N2CCOCC2)c1 | 55* | 0.4 | -0.03 | 28 | 0.7
CN(C)P(=NC(=O)COc1ccc(Cl)cc1Cl)(N(C)C)N(C)C | 92* | 0.1 | 1.1 | 3 | 1
COc1cc(C(=S)N2CCCC2)ccc1OC(=O)c1ccc(Cl)cc1[N+](=O)[O-] | 32 | 0.7 | 1.6 | -59 | 1.6
COc1ccc(C(=O)N/N=c2\oc3ccccc3cc2C(=O)NCc2ccccc2)cc1 | / | / | -0.59 | / | /
O=C(Nc1ccc(Cl)cc1)C1=Cc2ccccc2OC1 | 29 | 0.7 | 0.42 | 10 | 0.9
CCOc1ccc(NC(=O)CCN2CCN(c3ccccc3F)CC2)cc1 | 51* | 0.5 | 0.83 | 68* | 0.3
COc1cc(NC(=O)CSc2ncccc2C(=O)OC(C)C)cc(OC)c1 | 70* | 0.3 | -0.16 | 51* | 0.5
Cc1cc(Cl)c(S(=O)(=O)N2CCCCCC2)cc1OCC(N)=O | 12 | 0.9 | -0.09 | -87 | 1.9
CCOC(=O)c1sc2nc(CC(=O)OC)nc(NCC(=O)OC)c2c1C | -2 | 1 | -1.9 | -4 | 1
CC(C)(C)C1=Nn2c(nnc2-c2ccccc2F)SC1 | 78* | 0.2 | -0.53 | 43 | 0.6
O=C(NC(NC(=S)Nc1ccc(Cl)c(Cl)c1)C(Cl)(Cl)Cl)c1ccco1 (stereo not drawn) | 72* | 0.3 | -2.2 | 100* | 0
Cc1cccc(NC(=S)NNC(=O)c2nn(C)cc2Cl)c1 | 61* | 0.4 | 0.43 | 18 | 0.8
O=C(OCC#CCSc1nnc(-c2ccc([N+](=O)[O-])cc2)o1)c1cccs1 | -11 | 1.1 | 0.71 | 6 | 0.9
CCn1cc(C(=O)NCC2CCCO2)c(=O)c2cc(S(=O)(=O)N3CCC(C)CC3)ccc21 (stereo not drawn) | -1 | 1 | 1.4 | 44 | 0.6
CS(=O)(=O)N(CC(=O)NC1CCCC1)Cc1ccc(Cl)cc1 | 58* | 0.4 | 0.57 | 26 | 0.7
CCCn1c(SCC(=O)N2CCCc3ccccc32)nnc1-c1ccco1 | 52* | 0.5 | -0.79 | 0 | 1
CCOC(=O)c1ccccc1NC(=O)C1COc2ccccc2O1 (stereo not drawn) | 87* | 0.1 | 0.42 | 31 | 0.7
CCOC(=O)c1cc2sc(C)cc2n1CC(=O)N(CC)CC | 54* | 0.5 | -0.39 | -5 | 1
CCOC(=O)C1CCN(C(=O)C2CCN(S(=O)(=O)c3cc(Cl)ccc3Cl)CC2)CC1 | 15 | 0.9 | 0.63 | -135 | 2.4*
SMILES | CYP2C19 inh | CYP2C19 activ | PTK2B oligo ant | CYP2C9 inh | CYP2C9 act
COCCNC(=O)c1ccccc1NC(=O)c1ccccc1N(C)S(=O)(=O)c1ccccc1 | 100* | 0 | -0.76 | 93* | 0.1
COc1ccccc1N1CCN(S(=O)(=O)c2cnc[nH]2)CC1 | 95* | 0.1 | / | 100* | 0
CCn1c(CNC(=O)c2ccco2)nnc1SCC(=O)Nc1ccc(Br)cc1F | / | / | 0.5 | / | /
O=C(CSc1nccn1-c1ccc(F)cc1)NCc1ccc2c(c1)OCO2 | 92* | 0.1 | 0.24 | 80* | 0.2
COc1cc(NS(=O)(=O)c2ccc3c(c2)n(C)c(=O)n3C)cc(OC)c1 | 59* | 0.4 | -0.27 | 84* | 0.2
O=C(OCc1cccs1)c1ccccc1NS(=O)(=O)c1ccc2c(c1)OCCO2 | 60* | 0.4 | -1.4 | 24 | 0.8
CCn1c(C(C)NC(C)=O)nc2ccccc21 (stereo not drawn) | -7 | 1.1 | / | -2 | 1
CCOC(=O)c1c(N)n(CCOC(=O)c2cccs2)c2nc3ccccc3nc12 | 85* | 0.1 | -1.1 | 84* | 0.2
COc1ccc(C2C(C#N)=C(N)N3C(=C2C#N)Sc2ccccc23)cc1 (stereo not drawn) | 8 | 0.9 | / | 18 | 0.8
O=C(Nc1ccccc1)N(CCCN1CCOCC1)Cc1cccs1 | 14 | 0.9 | / | 4 | 1
COc1ccccc1-n1c(=O)c2c3c(sc2n2c(SC)nnc12)CCC3 | / | / | 0.7 | / | /
c1ccc(-c2csc(Nc3cccnc3)n2)nc1 | 67* | 0.3 | 0.03 | 68* | 0.3
O=C1c2ccccc2CN1CCNS(=O)(=O)c1ccc2ccccc2c1 | 30 | 0.7 | 1.7 | -154 | 2.5*
c1ccc(OCCn2cnc3ccccc32)cc1 | 27 | 0.7 | 0.71 | 11 | 0.9
CC1CC(N(C(=O)C2CC2)c2ccccc2)c2ccccc2N1C(=O)C1CC1 (stereo not drawn) | 39 | 0.6 | -0.05 | 7 | 0.9
Cc1ccc(-c2cc(C(F)(F)F)n3ncc(C(=O)O)c3n2)cc1 | / | / | -0.24 | / | /
CCN1CCN(C2=NC(=O)/C(=C/c3ccc(C)o3)S2)CC1 | -2 | 1 | 0.4 | -48 | 1.5
COc1cccc(C2C=C(c3ccc(Br)s3)Nc3ncnn32)c1OC (stereo not drawn) | 98* | 0 | -2.2 | 83* | 0.2
c1ccc(CCc2nn3c(Cn4cnc5ccccc54)nnc3s2)cc1 | 18 | 0.8 | -0.15 | 6 | 0.9
O=C(c1csc2ccccc12)N1CCCCCC1 | 25 | 0.8 | 0.57 | -47 | 1.5
Cc1cccc(-n2ccnc2SCC(=O)Nc2nccs2)c1 | 60* | 0.4 | -0.76 | 49 | 0.5
CC(=O)N1CCC(N(C(=O)Nc2c(F)cccc2F)C(C)C)CC1 | -16 | 1.2 | / | -14 | 1.1
CN(C)S(=O)(=O)c1ccc(C(=O)OCC(=O)NC(=O)NCc2ccccc2)cc1 | -17 | 1.2 | 0.02 | -11 | 1.1
CN(Cc1nc2ccccc2n1C)S(=O)(=O)c1ccc(F)cc1 | 84* | 0.2 | 1.1 | -167 | 2.7*
Cc1cc(NC(=O)CSc2nnc(-c3ccoc3C)o2)no1 | 4 | 1 | 1.2 | 16 | 0.8
SMILES | CYP2C19 inh | CYP2C19 activ | PTK2B oligo ant | CYP2C9 inh | CYP2C9 act
Cc1cc(=O)[nH]c(SCCOc2cccc(C(F)(F)F)c2)n1 | 18 | 0.8 | -0.04 | -1 | 1
Cc1cc(=O)n2nc(-c3ccc(C(F)(F)F)cc3)sc2n1 | -27 | 1.3 | 0.86 | -15 | 1.1
CCN(CCNC(=O)Cn1cc2c(n1)CCCC2)c1ccccc1 | 72* | 0.3 | / | 69* | 0.3
Cc1ccc(S(=O)(=O)Nc2ccc(-c3nnc(SCC#N)n3C)cc2)cc1 | 8 | 0.9 | 0.11 | 28 | 0.7
Cc1ccc2c(C)c(C(=O)N(Cc3cccs3)C3CCS(=O)(=O)C3)oc2c1 (stereo not drawn) | 12 | 0.9 | -0.42 | 37 | 0.6
O=C(NNC(=O)C1CCCO1)c1ccc(Cl)cc1 (stereo not drawn) | -4 | 1 | 0.96 | 7 | 0.9
COc1cc(C(=O)OCC(=O)NC2CCS(=O)(=O)C2)ccc1OCc1c(C)noc1C (stereo not drawn) | / | / | 0.07 | / | /
